Measured values as given in ChEMBL document CHEMBL3988442, “University of Dundee, Small-Polar-MMV Screening Library” (2021).
For some of these results: Results with a measured potency or affinity are listed apart.

Key:
Design in all cases: scale not given: direction of the effect not stated beside the values
[1] = molecular target: Protein translocase subunit SecA (Escherichia coli (strain K12)) (UniProt P10408); assay: Assay to Identify E. coli SecA ATPase Inhibitors; format: functional; conditions: 30 µM
[2] = molecular target: T1, Ubiquitin-activating enzyme e1, putative (Leishmania donovani (strain BPK282A1)) (UniProt E9BSI1); assay: Leishmania donovani Ubiquitin Activating Enzyme (LdE1); format: functional; conditions: 30 µM
T1 sequence (whole entry): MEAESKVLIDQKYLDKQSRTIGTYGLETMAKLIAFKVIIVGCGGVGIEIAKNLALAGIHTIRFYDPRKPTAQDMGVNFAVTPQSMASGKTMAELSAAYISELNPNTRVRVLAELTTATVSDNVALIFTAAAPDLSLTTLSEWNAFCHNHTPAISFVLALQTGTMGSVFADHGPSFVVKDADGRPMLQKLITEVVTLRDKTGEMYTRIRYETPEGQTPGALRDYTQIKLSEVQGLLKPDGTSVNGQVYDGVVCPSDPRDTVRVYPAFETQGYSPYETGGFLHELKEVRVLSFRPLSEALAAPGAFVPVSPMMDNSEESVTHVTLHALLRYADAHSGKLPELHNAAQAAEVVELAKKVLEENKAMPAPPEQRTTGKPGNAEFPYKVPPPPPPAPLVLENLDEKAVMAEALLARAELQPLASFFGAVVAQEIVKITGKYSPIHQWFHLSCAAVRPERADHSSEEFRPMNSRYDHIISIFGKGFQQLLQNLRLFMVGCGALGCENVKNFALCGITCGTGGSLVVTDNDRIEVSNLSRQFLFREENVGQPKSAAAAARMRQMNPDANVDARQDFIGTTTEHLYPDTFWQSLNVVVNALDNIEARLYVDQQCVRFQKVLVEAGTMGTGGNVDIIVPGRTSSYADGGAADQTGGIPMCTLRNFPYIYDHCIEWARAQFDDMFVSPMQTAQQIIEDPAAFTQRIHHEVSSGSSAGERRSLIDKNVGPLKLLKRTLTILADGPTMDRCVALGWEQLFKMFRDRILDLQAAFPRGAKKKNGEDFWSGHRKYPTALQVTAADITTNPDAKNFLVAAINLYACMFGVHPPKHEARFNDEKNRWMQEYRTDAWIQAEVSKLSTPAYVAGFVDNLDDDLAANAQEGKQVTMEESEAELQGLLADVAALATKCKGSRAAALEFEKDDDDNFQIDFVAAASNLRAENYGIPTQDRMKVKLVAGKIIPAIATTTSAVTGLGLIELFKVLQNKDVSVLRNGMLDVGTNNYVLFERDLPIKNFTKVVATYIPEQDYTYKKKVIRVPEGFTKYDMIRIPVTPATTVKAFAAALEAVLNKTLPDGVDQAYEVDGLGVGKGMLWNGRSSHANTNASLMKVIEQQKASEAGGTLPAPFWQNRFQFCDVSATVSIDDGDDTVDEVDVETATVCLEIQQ

[3] = molecular target: AMP-activated protein kinase, AMPK (Homo sapiens) (UniProt P54646+O43741+P54619+Q9UGJ0+Q9Y478+Q13131+Q9UGI9); assay: AMP-dependent Kinase enzyme assay. An in vitro enzyme assay that detects ADP turnover that is directly proportional to AMPK activity. This uses naive AMPK that is activated during the assay with MK-8722; format: functional; conditions: 30 µM
[4] = molecular target: Sialic acid-binding Ig-like lectin 9 (Homo sapiens) (UniProt Q9Y336); assay: Hs-Siglec9 ALPHAscreen SOP 20170721; conditions: 10 µM
Trypanosoma cruzi = assay: Trypanosoma cruzi phosphomannomutase and mannose-1-phosphate guanylyltransferase assay; format: functional; conditions: 10 µM
[5] = molecular target: T2, Arginase-2, mitochondrial (Homo sapiens) (UniProt P78540); assay: in vitro enzyme assay to detect the production of urea directly proportional to the activity of Arginase II; format: functional; conditions: 33.3 µM; further: in the data most compounds retested in dose-response had high values
T2 sequence (whole entry): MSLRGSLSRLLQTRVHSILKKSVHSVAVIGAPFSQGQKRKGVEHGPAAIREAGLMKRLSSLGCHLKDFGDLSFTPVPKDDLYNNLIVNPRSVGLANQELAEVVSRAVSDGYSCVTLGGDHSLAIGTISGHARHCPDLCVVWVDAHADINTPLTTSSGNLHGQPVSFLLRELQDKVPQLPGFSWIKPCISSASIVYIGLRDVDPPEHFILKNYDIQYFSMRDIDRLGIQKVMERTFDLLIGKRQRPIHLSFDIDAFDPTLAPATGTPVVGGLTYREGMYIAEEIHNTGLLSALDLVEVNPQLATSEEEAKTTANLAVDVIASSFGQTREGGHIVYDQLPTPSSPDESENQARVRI

[6] = molecular target: T3, Proteasome subunit beta (Trypanosoma cruzi) (UniProt O96673); assay: Trypanosoma cruzi proteasome chymotrypsin-like activity (TcProtChymo) assay.; further: in the data most compounds retested in dose-response had high values; format: functional; conditions: 9.37 µM
T3 sequence (whole entry): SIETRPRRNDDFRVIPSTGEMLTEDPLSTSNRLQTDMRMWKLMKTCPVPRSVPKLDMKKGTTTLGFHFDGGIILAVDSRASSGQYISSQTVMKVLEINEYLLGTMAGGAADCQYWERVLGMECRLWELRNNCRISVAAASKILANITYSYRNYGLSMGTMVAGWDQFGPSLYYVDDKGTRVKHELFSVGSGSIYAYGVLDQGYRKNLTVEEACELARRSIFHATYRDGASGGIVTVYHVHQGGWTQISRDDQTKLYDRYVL

Homo sapiens = organism: Homo sapiens; assay: To identify inhibition of the IFN signalling (Jak-Stat) pathway via expression of an eGFP reporter gene under the control of an IFN-stimulated response element (ISRE) containing MxA promoter.; format: functional; conditions: 30 µM
[7] = molecular target: T4, Tyrosyl-tRNA synthetase, putative (Trypanosoma cruzi (strain CL Brener)) (UniProt Q4DSP6); assay: Trypanosoma cruzi tyrosyl tRNA synthetase (TcYRS) _High Tyrosine SOP; format: functional; conditions: 30 µM; further: in the data most compounds retested in dose-response had high values
T4 sequence (whole entry): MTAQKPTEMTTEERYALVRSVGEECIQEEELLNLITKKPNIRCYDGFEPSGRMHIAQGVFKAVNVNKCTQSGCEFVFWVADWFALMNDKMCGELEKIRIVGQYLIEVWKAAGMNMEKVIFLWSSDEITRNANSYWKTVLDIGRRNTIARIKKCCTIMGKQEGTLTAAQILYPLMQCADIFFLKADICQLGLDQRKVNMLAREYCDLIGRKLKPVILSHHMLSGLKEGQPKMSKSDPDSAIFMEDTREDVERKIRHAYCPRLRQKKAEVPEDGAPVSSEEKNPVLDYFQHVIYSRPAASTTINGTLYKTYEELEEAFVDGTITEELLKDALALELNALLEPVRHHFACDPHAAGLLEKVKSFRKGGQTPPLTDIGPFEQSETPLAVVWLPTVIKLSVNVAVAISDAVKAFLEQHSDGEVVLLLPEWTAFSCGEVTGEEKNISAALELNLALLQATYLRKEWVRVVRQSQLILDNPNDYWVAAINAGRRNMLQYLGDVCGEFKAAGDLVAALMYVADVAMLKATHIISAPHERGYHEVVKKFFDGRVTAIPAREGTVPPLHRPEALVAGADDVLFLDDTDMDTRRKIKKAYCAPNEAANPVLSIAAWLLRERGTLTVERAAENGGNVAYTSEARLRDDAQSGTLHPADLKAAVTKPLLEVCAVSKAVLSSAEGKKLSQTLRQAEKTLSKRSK

[8] = molecular target: T4, Tyrosyl-tRNA synthetase, putative (Trypanosoma cruzi (strain CL Brener)); assay: Trypanosoma cruzi tyrosyl tRNA synthetase (TcYRS) SOP; format: functional; conditions: 30 µM
[9] = molecular target: Chromo domain-containing protein 1 (Saccharomyces cerevisiae (strain ATCC 204508 / S288c) (Baker's yeast)) (UniProt P32657); assay: ScCHD-1 Enzyme Inhibition Assay; format: functional; conditions: 30 µM; further: in the data most compounds retested in dose-response had high values
Chromo domain-containing protein 1 (Saccharomyces cerevisiae (strain ATCC 204508 / S288c) (Baker's yeast)), sequence (P32657 whole entry, the tested form may be a part): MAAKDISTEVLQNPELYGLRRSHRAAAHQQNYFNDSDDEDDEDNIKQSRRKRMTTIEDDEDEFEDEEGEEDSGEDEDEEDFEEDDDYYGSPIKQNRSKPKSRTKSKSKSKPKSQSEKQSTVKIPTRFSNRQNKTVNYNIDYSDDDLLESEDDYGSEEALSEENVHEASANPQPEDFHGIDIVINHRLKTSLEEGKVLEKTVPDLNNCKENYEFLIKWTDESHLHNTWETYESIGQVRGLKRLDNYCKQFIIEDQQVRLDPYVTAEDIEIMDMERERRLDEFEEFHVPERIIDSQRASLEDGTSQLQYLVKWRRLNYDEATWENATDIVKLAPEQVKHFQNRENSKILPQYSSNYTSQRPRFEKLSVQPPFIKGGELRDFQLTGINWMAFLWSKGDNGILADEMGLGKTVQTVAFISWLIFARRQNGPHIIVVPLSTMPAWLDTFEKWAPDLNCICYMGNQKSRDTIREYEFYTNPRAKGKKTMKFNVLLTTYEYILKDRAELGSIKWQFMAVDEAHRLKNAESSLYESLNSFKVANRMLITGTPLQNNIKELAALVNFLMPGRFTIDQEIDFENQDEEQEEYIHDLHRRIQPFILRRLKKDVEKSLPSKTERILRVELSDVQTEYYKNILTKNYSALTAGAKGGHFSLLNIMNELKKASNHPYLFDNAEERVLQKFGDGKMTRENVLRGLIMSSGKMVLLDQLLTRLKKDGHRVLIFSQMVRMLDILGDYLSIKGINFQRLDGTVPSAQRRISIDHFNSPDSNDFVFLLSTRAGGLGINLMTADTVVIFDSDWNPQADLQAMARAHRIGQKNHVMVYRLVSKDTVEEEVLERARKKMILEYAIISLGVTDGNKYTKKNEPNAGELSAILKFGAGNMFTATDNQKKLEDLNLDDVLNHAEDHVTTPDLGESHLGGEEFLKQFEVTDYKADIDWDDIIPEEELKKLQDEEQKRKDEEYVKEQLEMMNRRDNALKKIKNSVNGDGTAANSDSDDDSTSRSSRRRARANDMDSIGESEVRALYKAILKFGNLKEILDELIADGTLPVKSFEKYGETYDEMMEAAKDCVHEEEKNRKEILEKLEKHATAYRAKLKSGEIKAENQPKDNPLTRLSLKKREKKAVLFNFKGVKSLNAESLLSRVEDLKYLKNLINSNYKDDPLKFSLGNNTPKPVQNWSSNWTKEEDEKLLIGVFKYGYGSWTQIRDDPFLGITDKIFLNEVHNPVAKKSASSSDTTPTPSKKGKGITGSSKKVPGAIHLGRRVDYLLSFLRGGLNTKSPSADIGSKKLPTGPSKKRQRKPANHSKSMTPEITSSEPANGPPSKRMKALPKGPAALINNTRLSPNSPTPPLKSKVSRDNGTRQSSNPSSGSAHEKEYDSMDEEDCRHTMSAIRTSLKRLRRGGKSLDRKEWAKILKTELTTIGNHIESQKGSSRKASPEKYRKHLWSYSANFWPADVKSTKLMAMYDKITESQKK

Protein translocase subunit SecA (Escherichia coli (strain K12)), sequence (P10408 whole entry): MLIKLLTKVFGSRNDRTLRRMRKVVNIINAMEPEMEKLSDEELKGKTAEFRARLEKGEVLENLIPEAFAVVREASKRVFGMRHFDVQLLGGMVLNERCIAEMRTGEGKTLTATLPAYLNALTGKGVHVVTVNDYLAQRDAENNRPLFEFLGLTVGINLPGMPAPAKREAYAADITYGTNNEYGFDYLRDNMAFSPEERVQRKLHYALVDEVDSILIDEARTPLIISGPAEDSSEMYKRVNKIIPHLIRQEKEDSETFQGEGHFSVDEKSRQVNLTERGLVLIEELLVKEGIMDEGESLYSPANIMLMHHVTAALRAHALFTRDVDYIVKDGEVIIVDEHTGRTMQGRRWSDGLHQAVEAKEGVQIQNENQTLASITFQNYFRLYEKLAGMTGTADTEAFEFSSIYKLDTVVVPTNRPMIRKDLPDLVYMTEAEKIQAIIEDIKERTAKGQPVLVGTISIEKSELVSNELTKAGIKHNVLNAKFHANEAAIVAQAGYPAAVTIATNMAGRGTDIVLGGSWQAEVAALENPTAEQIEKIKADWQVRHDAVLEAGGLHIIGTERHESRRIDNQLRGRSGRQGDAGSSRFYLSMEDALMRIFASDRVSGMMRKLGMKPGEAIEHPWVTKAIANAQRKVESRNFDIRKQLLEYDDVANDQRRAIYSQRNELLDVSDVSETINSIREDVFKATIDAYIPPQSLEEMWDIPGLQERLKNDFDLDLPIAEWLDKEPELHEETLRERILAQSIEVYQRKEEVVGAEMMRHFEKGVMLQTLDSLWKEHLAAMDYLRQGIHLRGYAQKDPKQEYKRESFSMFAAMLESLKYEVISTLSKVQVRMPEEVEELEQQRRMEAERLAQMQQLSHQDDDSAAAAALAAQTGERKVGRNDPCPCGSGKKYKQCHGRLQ
Sialic acid-binding Ig-like lectin 9 (Homo sapiens), sequence (Q9Y336 whole entry): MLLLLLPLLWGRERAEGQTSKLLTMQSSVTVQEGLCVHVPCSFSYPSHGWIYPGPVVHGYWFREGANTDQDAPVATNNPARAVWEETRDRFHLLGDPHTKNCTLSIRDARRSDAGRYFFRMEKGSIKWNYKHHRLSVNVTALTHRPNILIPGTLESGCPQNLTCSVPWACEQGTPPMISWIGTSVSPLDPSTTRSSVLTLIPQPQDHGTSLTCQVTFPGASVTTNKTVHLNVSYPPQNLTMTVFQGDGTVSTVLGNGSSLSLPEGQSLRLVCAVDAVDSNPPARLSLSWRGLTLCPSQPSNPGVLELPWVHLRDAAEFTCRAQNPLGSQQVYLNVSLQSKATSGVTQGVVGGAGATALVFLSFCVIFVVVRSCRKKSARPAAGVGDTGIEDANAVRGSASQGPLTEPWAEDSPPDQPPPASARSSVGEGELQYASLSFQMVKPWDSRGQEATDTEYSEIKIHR

Structure (SMILES)	Percent Effect [1] [%]	Percent Effect [2] [%]	Percent Effect [3] [%]	Percent Effect [4] [%]	Percent Effect (Trypanosoma cruzi) [%]	Percent Effect [5] [%]	Percent Effect [6] [%]	Percent Effect (Homo sapiens) [%]	Percent Effect [7] [%]	Percent Effect [8] [%]	Percent Effect [9] [%]
COc1ccc(CNCCc2cc(F)cc3c2OCOC3)cc1O	-5.67	4.17	-9.01	0.774	-2.62	-0.883	4.74	2.67	3.16	5.13	-2.11
COCCN1C[C@H]2[C@@H](C1)N(Cc1ccc(C)o1)CC[C@H]2OC	-2.85	-30.1	-5.66	7.25	6.94	-3.19	14.3	0.524	8.33	6.17	-11.5
CCNC(=O)NC(=O)CSC(C)c1ccccc1F (stereo unspecified)	-2.26	0	-7.52	16.2	3.8	16.7	11.3	-1.43	3.83	25.9	-6.89
CC(NCC1=Cc2cc(Cl)ccc2OC1)c1nnc2n1CCCC2 (stereo unspecified)	-3.07	-2.7	3.91	2.75	-0.195	1.67	9.38	-10.3	4.95	1.22	-3.29
CCn1ncc2c1C(COC)CN(Cc1ccc(OC)cc1)C2 (stereo unspecified)	-1.81	5.41	-4.68	14.4	2.44	0.744	3.35	40	2.15	6.17	-11.4
O=C(NCC1CC1)C1CSCN1S(=O)(=O)c1cccc(F)c1 (stereo unspecified)	-1.87	8.22	-0.192	-1.84	2.94	-0.455	25	-0.563	4.3	12.5	-3.76
COCC1CCN(C(=O)c2cccc(S(=O)(=O)NC3CCCC3)c2)C1 (stereo unspecified)	1.68	16.2	-0.427	10.5	1.66	10.2	17.4	13.5	5.38	21	-13.4
CN(CCO)Cc1nnc(C2CCN(C(=O)c3cccnc3)CC2)n1C	-3.37	16	-6.42	14.9	5.75	4.69	6.97	4.06	6.01	16.1	-7.14
CCc1nc(CN2CCCN(C(=O)C(C)n3cncn3)CC2)cs1 (stereo unspecified)	-4.01	2.6	-3.41	4.94	-6.93	6.05	4.05	19.8	4.85	2.44	-3.41
COCC1c2c(cnn2CC2CC2)CCN1Cc1ccc(OC)cc1 (stereo unspecified)	0.566	-5.33	-0.782	3.28	-0.772	-53.2	9.23	91.4	-4.17	2.5	-3.58
O=C(c1cccs1)N1C[C@H]2CC[C@@]3(N=C(c4ccccc4)NC3=O)[C@H]2C1	-1.64	7.79	0.0999	7.14	-2.06	-4.14	13.3	9.87	1.07	13.6	-0.884
